# High-throughput results: PubChem BioAssay, Sanford-Burnham Center for Chemical Genomics
# Hits are enriched below; roughly 3% of the tested compounds scored in any of these assays.
# PPC-1+TRAIL kill – kills PPC-1 cancer cells in the presence of TRAIL; hit rate 0.41% among 220,000; cell killing (% activity), % at 4 µM or 5 µM; PPC-1 cells + TRAIL, ATPLite viability luminescence;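 active = cell killing above 50% in the first pass at 4 µM, then a duplicate retest at 5 µM averaging 50% or more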;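 note: plate controls were cells with TRAIL plus DMSO for no effect and medium-only wells lacking cells for full effect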
# C8 TRAIL sens – sensitizes caspase-8 expressing cells to TRAIL. hit rate 1% among 360,000. NB7+C8 cells + TRAIL, ATPlite viability luminescence. inhibition (viability loss, TRAIL sensitization), % at 10 µM;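 active = compounds causing at least 50% loss of cell viability in the single-dose screen, relative to plate controls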
# SENP8 block-1 – blocks human SENP8 cleavage of Nedd8 substrate; Q96LD8; recombinant SENP8, Nedd8 substrate fluorescence; inhibition, % at 20 µM; hit rate 0.64% among 360,000; in the data active = inhibition mostly above about 40%, no sharp cut-off; inactive = mostly below about 27%
# Target sequence (Q96LD8 whole entry, looked up): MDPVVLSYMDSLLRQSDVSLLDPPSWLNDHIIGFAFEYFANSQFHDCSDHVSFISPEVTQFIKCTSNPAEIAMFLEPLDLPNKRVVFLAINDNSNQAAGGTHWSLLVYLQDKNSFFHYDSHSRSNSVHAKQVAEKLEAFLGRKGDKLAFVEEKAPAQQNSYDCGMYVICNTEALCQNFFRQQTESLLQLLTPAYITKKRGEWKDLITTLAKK
# SENP6 block – inhibitors of human SENP6 protease. Recombinant SENP6 catalytic domain, aminoluciferin luminescence. inhibition, % at 10 µM. hit rate 1.8% among 330,000. AID 2599;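 active = inhibition above about 50% at the single tested dose, limit read from the data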;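 note: plate controls were DMSO wells with enzyme for no effect and DMSO wells lacking enzyme for full effect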
# Target sequence (Q9GZR1 628-1112 limits assumed): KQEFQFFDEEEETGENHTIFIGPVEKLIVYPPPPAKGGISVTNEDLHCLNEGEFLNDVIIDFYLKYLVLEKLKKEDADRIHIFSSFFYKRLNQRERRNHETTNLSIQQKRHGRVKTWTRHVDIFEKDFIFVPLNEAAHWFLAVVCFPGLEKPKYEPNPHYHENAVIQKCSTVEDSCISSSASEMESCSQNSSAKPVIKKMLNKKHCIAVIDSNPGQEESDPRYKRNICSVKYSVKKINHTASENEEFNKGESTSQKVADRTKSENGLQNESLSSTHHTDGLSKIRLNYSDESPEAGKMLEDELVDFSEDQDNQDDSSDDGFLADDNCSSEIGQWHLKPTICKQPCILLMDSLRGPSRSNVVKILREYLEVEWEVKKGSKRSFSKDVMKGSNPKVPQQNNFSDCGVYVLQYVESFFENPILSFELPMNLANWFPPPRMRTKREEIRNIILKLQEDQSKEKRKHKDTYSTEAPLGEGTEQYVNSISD
# SENP8 block-2 – inhibitors of human SENP8 protease; Q96LD8; purified SENP8, Z-RLRGG-aminoluciferin cleavage, luminescence; hit rate 1.2% among 330,000; inhibition, % at 10 µM; in the data active = inhibition above about 50%
# SENP7 inh – blocks the human protease SENP7; hit rate 1.5% among 330,000; Q9BQF6; recombinant SENP7, Z-RLRGG-aminoluciferin luminescence, 40 min; AID 434973; inhibition, % at 5 µM;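 active = inhibition above about 50% at the single test dose, limit read from the data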;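 note: plate controls were DMSO with enzyme for no effect and no enzyme buffer wells for full effect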
# SENP8 conf – confirmation of human SENP8 protease inhibitors; shares compounds with SENP7 inh; Recombinant SENP8, Z-RLRGG-aminoluciferin luminescence, 60 min; inhibition, % at 12.5 µM; hit rate 40% among 6,200;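 active = mean inhibition across replicates above about 50%, limit read from the data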
# SENP6 conf – confirmation of human SENP6 protease inhibitors; shares compounds with SENP7 inh; recombinant SENP6, Z-RLRGG-aminoluciferin luminescence; inhibition, % at 12.5 µM; hit rate 58% among 6,200; AID 488915
# SENP7 confirm – confirmation of human SENP7 protease inhibitors. shares compounds with SENP7 inh. recombinant SENP7, Z-RLRGG-aminoluciferin luminescence, 40 min. inhibition, % at 12.5 µM. hit rate 69% among 6,200. AID 488917
# Casp3 SENP sel – caspase-3 inhibition (SENP selectivity assay); inhibition, % at 12.5 µM; purified caspase-3, Z-DEVD-aminoluciferin luminescence, 60 min; hit rate 60% among 6,200; AID 488918; shares compounds with SENP7 inh;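 active = mean inhibition above about 50%, limit read from the data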;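 note: plate controls were enzyme with DMSO for no effect and wells without caspase-3 for full effect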
# Luc interf – counter-screen for SENP inhibitors: luminescence interference; shares compounds with SENP7 inh; Pre-incubated SENP8/Z-RLRGG-aminoluciferin, luciferase luminescence interference; inhibition, % at 12.5 µM; hit rate 39% among 6,200; AID 488919;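 active = mean inhibition above about 50% when retested at one dose, limit read from the data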;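 note: plate controls were DMSO wells with completed reaction for no effect and substrate without enzyme for full effect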
# Starred values were filed as active, the others as inactive; i = inactive; · = not tested or not shown.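 Rule for the calls, unless noted: active = mean inhibition above about 50% in the one-dose retest (limit read from the data); inactive = the rest.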
SMILES,PPC-1+TRAIL kill,C8 TRAIL sens,SENP8 block-1,SENP6 block,SENP8 block-2,SENP7 inh,SENP8 conf,SENP6 conf,SENP7 confirm,Casp3 SENP sel,Luc interf
COc1ccc(C(=O)Cn2c(C)nc([N+](=O)[O-])c2Br)cc1,14.1,19.9,6.2,-12.4,-0.1,5.8,·,·,·,·,·
O=C1C(Nc2ccccc2)=C(N2CCCCC2)C(=O)c2ccccc21,29.7,36.1,83.1*,85.7*,58.6*,61.4*,62.8*,79.0*,58.3*,95.0*,6.5
COc1nc(C)ccc1-c1noc(-c2cccs2)n1,15.4,20.8,-14.8,62.4*,49.3,70.0*,2.7,48.0,83.8*,41.3,14.2
Cc1cc(NC(=O)c2sc3ccccc3c2O)no1,·,5.9,-369.6,89.4*,74.7*,73.0*,85.9*,85.3*,97.9*,92.2*,65.3*
O=C(Nc1ccc(C(=O)N2CCOCC2)cc1)Nc1cccc(Cl)c1,13.5,14.0,-3.3,68.6*,39.8,56.7*,60.5*,58.0*,84.8*,61.1*,62.6*
CCOc1ccc(NC(=O)CNC(=O)c2ccc([N+](=O)[O-])cc2)cc1,15.8,2.2,-8.0,-9.0,-6.9,-5.0,·,·,·,·,·
Cc1ccc(OCC(=O)NNC(=O)C(=O)N2CCCC2)c(C)c1,31.1,-7.1,9.8,-16.0,-0.8,-2.1,·,·,·,·,·
CCOc1ncccc1C(=O)OCC(=O)c1cc(C)n(Cc2ccco2)c1C,32.4,29.5,4.2,71.3*,37.0,36.1,69.5*,65.5*,87.1*,58.2*,26.1
Cc1cc(NC(=O)c2ccccc2F)on1,26.7,16.0,12.0,-15.1,-8.6,-13.6,·,·,·,·,·
Cc1cc(C)nc(NS(=O)(=O)c2ccc(NC(=O)c3ccc(O)cc3O)cc2)n1,·,6.2,-340.4,-11.1,3.9,-12.3,·,·,·,·,·
Nc1[nH]c(C(=O)c2ccccc2)c(-c2cccc3ccccc23)c1C(=O)NCc1ccccc1,·,3.5,4.1,·,·,·,·,·,·,·,·
Brc1cccc(-c2nc3c4ccccc4ccn3c2Cc2ccsc2)c1,·,34.4,-201.2,·,·,·,·,·,·,·,·
COc1ccc(C=C2SC(=O)NC2=O)cc1OC,·,2.2,-67.9,·,·,·,·,·,·,·,·
COc1ccc2oc(C(=O)Nc3ccccn3)c(C)c2c1,·,61.7*,-145.1,86.9*,77.4*,92.1*,84.7*,84.8*,97.8*,88.0*,87.9*
COc1cc(/C=C2\CCC(C3CCCC3)C2=O)ccc1OC(C)C (stereo not drawn),·,-2.6,9.0,-6.6,-11.0,-5.4,·,·,·,·,·
Cc1nc(-c2ccc(Cl)cc2)sc1C(=O)O,17.7,16.1,1.1,81.4*,84.8*,77.0*,94.8*,94.7*,100.9*,88.4*,92.6*
CCCCc1ccc(NC(=O)c2cnccn2)cc1,20.7,55.1*,19.2,85.4*,85.2*,92.3*,92.4*,94.6*,100.9*,85.9*,58.5*
CC(C)OCCCNC1=C(Cl)C(=O)c2ccccc2C1=O,32.9,0.5,68.2*,62.5*,22.5,16.6,25.2,51.2*,14.6,17.9,15.2
CSc1ccc(/C=N/Nc2ccc(Cl)c(C(=O)O)c2)cc1,6.3,1.1,-69.3,76.3*,77.1*,-3.9,-27.9,90.8*,99.8*,25.0,92.1*
CSc1nc(Cl)c(Br)c(Nc2c[nH]c(=O)[nH]c2=O)n1,·,2.9,11.2,·,·,·,·,·,·,·,·
O=C(O)c1ccccc1Nc1ccc(OC(F)F)cc1,16.4,-6.1,14.8,10.4,55.2*,20.6,61.2*,60.2*,80.4*,65.6*,73.9*
O=C1CCN(Cc2ccccc2)C=C1c1ccc(Br)cc1,·,7.6,-9.9,-6.7,-4.7,-3.2,·,·,·,·,·
CCC(=NCc1ccccc1)c1c(C(F)(F)F)[nH]n(-c2nc3ccccc3s2)c1=O,21.4,4.8,6.8,85.2*,60.5*,88.7*,17.8,11.8,19.5,63.5*,48.6
C#CCNC(=O)c1ccc(OCc2ccccc2)cc1Cl,15.4,-1.0,10.8,75.1*,63.4*,64.4*,69.8*,66.9*,87.0*,80.0*,69.4*
COc1ccc2sc3ccccc3c(=O)c2c1,8.5,2.5,i,88.0*,73.9*,81.3*,46.3,46.7,77.9*,53.3*,27.5
SMILES,PPC-1+TRAIL kill,C8 TRAIL sens,SENP8 block-1,SENP6 block,SENP8 block-2,SENP7 inh,SENP8 conf,SENP6 conf,SENP7 confirm,Casp3 SENP sel,Luc interf
Clc1ccc2oc(-c3ccccn3)nc2c1,45.8,28.4,-41.7,66.6*,28.2,56.8*,32.9,56.4*,85.5*,77.7*,31.1
CCC(C(=O)NCCc1ccccc1OC)n1nc(C)c2c(C)n(-c3ccccc3)nc2c1=O (stereo not drawn),·,-6.5,18.9,-8.8,-6.6,0.4,·,·,·,·,·
Cc1ccc(NC(=O)c2cccc3cccnc23)cc1,·,28.4,16.3,53.7*,29.6,27.9,50.2*,44.6,72.2*,31.8,30.1
COc1ccc2oc3ccc(OC)cc3c(=O)c2c1,17.4,24.6,-270.5,31.5,62.1*,89.3*,19.6,53.3*,69.5*,45.8,16.7
O=S(=O)(Nc1nc(-c2sccc2Cl)cs1)c1cc(Cl)ccc1Cl,12.3,-11.3,36.8,74.4*,9.7,3.5,9.1,15.2,4.7,5.8,11.0
COc1ccccc1-c1ncn(Cc2cccc(-c3ccccc3)c2)c1-c1ccco1,·,1.4,-33.3,·,·,·,·,·,·,·,·
C/C(=N/NC(=O)c1ccco1)c1cccc(NC(=O)c2ccc(C)s2)c1,24.9,25.9,12.3,-7.0,-12.4,-17.3,·,·,·,·,·
Cn1c(SCc2ccc(C#N)cc2Cl)nc2ccccc21,10.7,18.7,16.0,75.4*,68.8*,80.0*,8.0,75.9*,56.7*,24.2,10.2
O=[N+]([O-])c1cc(/C=N\Nc2ccccn2)ccc1Cl,·,-6.0,17.3,-6.5,-13.4,-13.1,·,·,·,·,·
c1ccc2sc(-c3ccc4c(c3)OCO4)nc2c1,57.6*,73.1*,-278.4,97.2*,95.8*,100.0*,97.7*,100.0*,102.8*,98.4*,95.1*
Fc1ccccc1/C=N/Nc1nc2ccccc2o1,·,0.5,-103.9,13.8,-2.6,69.5*,-3.0,7.1,16.0,21.0,7.7
c1cnc2ccc(-c3ccc4ncccc4c3)cc2c1,·,33.0,-112.1,76.8*,55.4*,32.3,72.2*,71.1*,87.3*,65.4*,75.5*
